The nature of test [1]: yeast TOR pathway RPL19A-GFP modulators, primary screen, cell-based, S. cerevisiae, multiplex flow cytometry (AID 1862; in the data active means percent of DMSO control GFP below about 86%;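 further: lower values mimic rapamycin by blocking the RPL19A rise seen in DMSO cells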). Particulars: S. cerevisiae RPL19A-GFP strain, flow cytometry fluorescence, 3 h; at 10 µM; stronger effect = lower value. (Flow cytometry measures light scatter and fluorescence of single cells or particles in a stream.)
Test [2] can be described thus: modulators of MEP2-GFP levels in yeast, primary screen, S. cerevisiae, multiplex flow cytometry (AID 1867;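 active means GFP response, as percent of the DMSO control, above the screen-wide mean plus 3 SD, about 139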;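 further: median GFP channel fluorescence of barcode-gated MEP2-GFP cells measured by flow cytometry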). The note with it: S. cerevisiae MEP2-GFP strain, 3 h, at 10 µM, stronger effect = higher value, 100% means same as DMSO wells.
Test [3] in a line: modulators of CIT2-GFP expression in yeast, primary screen, S. cerevisiae, GFP fusion, multiplex flow cytometry (AID 1870;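 active means percent response above a set limit, the screen-wide mean plus 3 SD, cut at about 130% in these data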;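 further: barcoded CIT2-GFP strain pooled with four other GFP strains with rapamycin as positive control; median GFP fluorescence per well over plate mean of DMSO wells so 100% = DMSO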). The note with it: 3 h, at 10 µM, stronger effect = higher value.
Test [4] in a line: modulators of LAP4-GFP expression in yeast, primary screen, S. cerevisiae, multiplex flow cytometry (AID 1873;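 active means GFP signal, as percent of the solvent control, above the screen mean plus 3 SD, about 149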). The note with it: 3 h, at 10 µM, stronger effect = higher value.
Test [5] can be described thus: modulators of AGP1-GFP expression in yeast TOR pathway, primary screen, cell-based, multiplex flow cytometry, S. cerevisiae (AID 1887;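 active means GFP signal above the screen-wide mean plus 3 SD, that is over about 124.5% of the solvent control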;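 further: AGP1-GFP fusion strain of S. cerevisiae within a five-strain barcoded multiplex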). Particulars: 3 h, at 10 µM, stronger effect = higher value.
Test [6] can be described thus: inhibitors of CD8+ T cell-vesicle binding, pilot screen, LFA-1/ICAM-1 modulator project, MLPCN validation set, flow cytometry (AID 2523;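 active means response below a set limit, under 55% cells CD8-positive and vesicle-bound, and CD8 cells' 90th-percentile brightness under 279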;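 on vesicle binding response: mean PE anti-B7-1 fluorescence of CD8+ cells relative to row control; 100% = QL9-loaded vesicles with DMSO vehicle in the same plate row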). Particulars: 2C mouse CD8+ T cells, at 7 µM, stronger effect = lower value; double positive events: measured here: CD8+/vesicle+ event percentage.
For test [7], the target named is Integrin beta-1 (Homo sapiens) + Integrin alpha-4 (Homo sapiens) (UniProt P13612+P05556). Description: inhibition of HUTS-21 binding to VLA-4, pilot screen, VLA-4 allosteric modulator project, U937 cells, HUTS-21 mAb, flow cytometry, validation set (AID 2674;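 active means inhibition above 50%, about 3 SD of the validation set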;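 further: antibody binding induced by the VLA-4 ligand LDV present at three times its Kd; 0% = LDV ligand with antibody and no compound and 100% = antibody without LDV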). The note with it: HUTS-21 LIBS mAb binding, at 6.7 µM, stronger effect = higher value, binding induced by LDV ligand.

Test [8] is described as follows: superoxide lowering in aged yeast cells, pilot screen, validation compound set (AID 2706;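 active means superoxide response below 65% of plate, a cut near 3 SD across the whole screen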;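 further: yeast exposed to compound for one week at 30 degrees C before staining; 100% = mean of all compound wells on the same plate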). The note with it: S. cerevisiae aging, superoxide DHE fluorescence; at 10 µM; stronger effect = lower value.
In test [9] the target is Beta-adrenergic receptor kinase 1 (Homo sapiens) (UniProt P25098). Description: GRK2 binders displacing RNA aptamer, biochemical, validation, human GRK2, bead flow cytometry (AID 488806;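 active means aptamer binding inhibition above 30%, about 3 SD of noise from non-fluorescent compounds; inactive means inhibition at or below 30%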). The note with it: bead-bound GRK2, FAM-aptamer displacement, at 10 µM, stronger effect = higher value.
Test [10] deals with Beta-2 adrenergic receptor (Homo sapiens) (UniProt P07550). The test is described as follows: beta2AR agonists driving receptor internalization, pilot screen, cell-based, FAP fluorogen, flow cytometry, validation set (AID 504459;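 active means percent response above 42, roughly 3 SD of non-fluorescent test compounds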;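 further: agonist-driven loss of surface beta2AR via internalization measured by FAP dye flow cytometry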). The note with it: Am2.2-beta2AR cells, FAP surface receptor flow cytometry; at 10 µM; stronger effect = higher value.
Test [11] concerns the target AP-2 complex subunit beta (Homo sapiens) (UniProt P63010). Description: inhibitors of arrestin peptide binding to AP2, pilot screen, biochemical, validation set, GST-AP2 beads, flow cytometry (AID 504541;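 active means inhibition above 54%, about 3 SD of non-fluorescent compounds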;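 further: AP2 carries R879A mutation and is captured from E. coli lysate; bead-bound FITC arrestin peptide fluorescence measuring arrestin peptide binding to AP2; 0% = DMSO wells and 100% = excess unlabeled arrestin peptide control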). Particulars: FITC arrestin peptide, at 10 µM, stronger effect = higher value, AP2 beta2 appendage fragment, R879A mutant.
Test [12] can be described thus: yeast V-ATPase proton transport modulators, S. cerevisiae, pHLuorin, HTS validation (AID 504600; in the data active means response above about 15%;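 further: plate controls were DMSO for no effect and reference compound for full effect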). The note with it: S. cerevisiae pHLuorin cytosolic pH, at 10 µM, stronger effect = higher value.
Test [13] relates to anti-desmoglein-3 scFv antibody binding to human DSG3. The test is described as follows: inhibitors of anti-DSG3 scFv binding to DSG3, pilot screen, biochemical, validation compound set, bead-based, flow cytometry (AID 588368;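 active means binding below the plate cutoff, the plate median minus 3 SD, with a reading above zero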;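 further: signal is the median channel fluorescence of bead-bound GFP antibody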). Particulars: Protein G beads, DSG3-Fc, scFv-GFP binding, at 10 µM, stronger effect = lower value.
A short description of test [14]: inhibitors of fungal efflux pumps CDR1, CDR2, MDR1, pilot screen, validation compound set, multiplex, phenotypic (AID 588506;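 active means efflux inhibition above 0.42, the validation set average plus 4 SD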;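 further: Nile Red retained in cells so higher fluorescence means more efflux inhibition; 0 = negative control wells and 1 = enniatin B 25 µM full block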). Particulars: S. cerevisiae pump-expressing triplex, Nile Red efflux flow cytometry; at 10 µM; stronger effect = higher value; the pumps come from Candida albicans.
The target in test [15] is ATP-binding cassette sub-family B member 6 (Homo sapiens) (UniProt Q9NP58). The test is described as follows: ABCB6 transporter inhibitors, pilot screen, K562-ABCB6 cells, flow cytometry, validation set (AID 588550).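 Further: 0% = DMSO wells and 100% = benzethonium chloride 70 µM positive control.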 The note with it: K562-ABCB6 porphyrin accumulation, 1 h, at 10 µM, stronger effect = higher value.
The nature of test [16]: promoters of myeloid differentiation in arrested cells, primary screen, cell-based, GFP/MAC1 double positive, flow cytometry, validation set (AID 588685;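 active means differentiation response of at least 50%, scaled between solvent and reference control, from cells with both markers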;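 further: compound exposure lasts four days before antibody staining and flow analysis; 0% = DMSO wells and 100% = 5 µM fulvestrant positive control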). The note with it: ER-HoxA9 marrow cells, stronger effect = higher value, normalized: vehicle 0, fulvestrant 100.

As usually defined, the inhibition is the drop in the measured response relative to a control, in per cent.

SMILES strings stand for the structures. Records with an inconclusive call do not appear. Calls of active or inactive are those of the source.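 How the source made its calls, unless noted: active means inhibition above the screen-wide mean plus 3 SD, about 51%; inactive means the rest.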

Chain of Beta-adrenergic receptor kinase 1 (Homo sapiens) (P25098 whole entry, looked up): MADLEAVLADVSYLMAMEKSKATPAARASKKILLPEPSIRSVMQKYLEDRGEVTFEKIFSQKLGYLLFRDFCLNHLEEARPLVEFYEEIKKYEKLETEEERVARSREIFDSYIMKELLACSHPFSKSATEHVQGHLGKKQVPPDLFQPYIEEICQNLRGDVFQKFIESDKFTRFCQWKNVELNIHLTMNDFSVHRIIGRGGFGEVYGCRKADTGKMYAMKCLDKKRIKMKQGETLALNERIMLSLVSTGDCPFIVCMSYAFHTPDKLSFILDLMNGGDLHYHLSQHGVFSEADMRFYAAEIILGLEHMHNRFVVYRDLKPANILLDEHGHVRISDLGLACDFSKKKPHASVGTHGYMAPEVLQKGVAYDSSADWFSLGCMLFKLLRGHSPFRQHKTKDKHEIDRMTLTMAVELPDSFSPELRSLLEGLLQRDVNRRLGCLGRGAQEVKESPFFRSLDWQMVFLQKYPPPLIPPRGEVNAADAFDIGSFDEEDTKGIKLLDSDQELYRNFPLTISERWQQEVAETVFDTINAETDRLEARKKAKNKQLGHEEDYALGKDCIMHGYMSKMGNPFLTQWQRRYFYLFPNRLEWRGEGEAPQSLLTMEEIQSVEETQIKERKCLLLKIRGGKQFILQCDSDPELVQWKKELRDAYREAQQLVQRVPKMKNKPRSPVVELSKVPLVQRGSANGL
Chain of Integrin beta-1 (Homo sapiens) + Integrin alpha-4 (Homo sapiens) (P05556 whole entry, looked up): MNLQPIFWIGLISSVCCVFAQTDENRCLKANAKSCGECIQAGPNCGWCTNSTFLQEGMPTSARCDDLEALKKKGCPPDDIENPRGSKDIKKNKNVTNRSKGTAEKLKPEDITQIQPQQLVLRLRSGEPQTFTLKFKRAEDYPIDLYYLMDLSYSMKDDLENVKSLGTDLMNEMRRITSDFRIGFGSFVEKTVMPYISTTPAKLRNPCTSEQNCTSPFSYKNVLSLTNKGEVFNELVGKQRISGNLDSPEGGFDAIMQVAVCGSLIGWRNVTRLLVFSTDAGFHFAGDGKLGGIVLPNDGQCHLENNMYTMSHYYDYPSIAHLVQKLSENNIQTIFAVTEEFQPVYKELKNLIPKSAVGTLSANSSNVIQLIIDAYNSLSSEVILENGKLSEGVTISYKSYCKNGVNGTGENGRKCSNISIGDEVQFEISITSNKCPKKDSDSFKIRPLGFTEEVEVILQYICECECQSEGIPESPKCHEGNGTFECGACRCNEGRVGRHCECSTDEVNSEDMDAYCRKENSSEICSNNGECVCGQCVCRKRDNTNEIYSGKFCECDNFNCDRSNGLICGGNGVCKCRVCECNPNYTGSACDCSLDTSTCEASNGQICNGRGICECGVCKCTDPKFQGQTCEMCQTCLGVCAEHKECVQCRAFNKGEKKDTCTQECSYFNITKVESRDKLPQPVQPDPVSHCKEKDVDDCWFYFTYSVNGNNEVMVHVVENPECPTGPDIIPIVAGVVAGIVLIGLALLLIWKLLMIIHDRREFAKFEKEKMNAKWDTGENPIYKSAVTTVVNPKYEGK
Chain of Integrin beta-1 (Homo sapiens) + Integrin alpha-4 (Homo sapiens) (P13612 whole entry, looked up): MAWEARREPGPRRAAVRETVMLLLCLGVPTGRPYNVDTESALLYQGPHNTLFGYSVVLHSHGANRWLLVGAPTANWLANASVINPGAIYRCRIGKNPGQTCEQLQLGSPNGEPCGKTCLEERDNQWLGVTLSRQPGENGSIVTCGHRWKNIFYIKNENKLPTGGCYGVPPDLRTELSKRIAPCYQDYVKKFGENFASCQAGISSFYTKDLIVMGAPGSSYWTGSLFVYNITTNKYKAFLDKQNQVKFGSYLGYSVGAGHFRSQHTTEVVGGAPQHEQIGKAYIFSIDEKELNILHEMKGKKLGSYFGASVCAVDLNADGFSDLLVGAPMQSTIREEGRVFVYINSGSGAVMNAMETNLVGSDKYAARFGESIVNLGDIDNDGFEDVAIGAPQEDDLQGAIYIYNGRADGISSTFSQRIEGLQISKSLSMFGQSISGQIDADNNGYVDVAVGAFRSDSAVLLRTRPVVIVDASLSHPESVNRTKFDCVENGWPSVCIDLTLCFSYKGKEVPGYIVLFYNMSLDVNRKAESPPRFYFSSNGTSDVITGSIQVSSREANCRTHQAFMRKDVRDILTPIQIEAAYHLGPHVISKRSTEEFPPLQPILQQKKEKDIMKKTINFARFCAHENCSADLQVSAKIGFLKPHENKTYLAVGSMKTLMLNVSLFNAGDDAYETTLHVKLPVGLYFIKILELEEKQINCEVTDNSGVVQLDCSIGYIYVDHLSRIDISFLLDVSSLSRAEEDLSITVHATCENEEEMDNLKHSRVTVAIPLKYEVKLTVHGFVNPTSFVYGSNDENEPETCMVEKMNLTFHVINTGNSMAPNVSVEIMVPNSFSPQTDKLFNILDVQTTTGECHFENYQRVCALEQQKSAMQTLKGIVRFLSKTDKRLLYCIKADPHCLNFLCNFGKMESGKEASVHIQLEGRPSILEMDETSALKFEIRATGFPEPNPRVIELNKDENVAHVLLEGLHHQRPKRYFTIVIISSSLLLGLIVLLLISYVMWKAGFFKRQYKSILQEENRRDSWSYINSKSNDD
Chain of AP-2 complex subunit beta (Homo sapiens) (P63010 whole entry, looked up, the tested form may be a part, one chain of several): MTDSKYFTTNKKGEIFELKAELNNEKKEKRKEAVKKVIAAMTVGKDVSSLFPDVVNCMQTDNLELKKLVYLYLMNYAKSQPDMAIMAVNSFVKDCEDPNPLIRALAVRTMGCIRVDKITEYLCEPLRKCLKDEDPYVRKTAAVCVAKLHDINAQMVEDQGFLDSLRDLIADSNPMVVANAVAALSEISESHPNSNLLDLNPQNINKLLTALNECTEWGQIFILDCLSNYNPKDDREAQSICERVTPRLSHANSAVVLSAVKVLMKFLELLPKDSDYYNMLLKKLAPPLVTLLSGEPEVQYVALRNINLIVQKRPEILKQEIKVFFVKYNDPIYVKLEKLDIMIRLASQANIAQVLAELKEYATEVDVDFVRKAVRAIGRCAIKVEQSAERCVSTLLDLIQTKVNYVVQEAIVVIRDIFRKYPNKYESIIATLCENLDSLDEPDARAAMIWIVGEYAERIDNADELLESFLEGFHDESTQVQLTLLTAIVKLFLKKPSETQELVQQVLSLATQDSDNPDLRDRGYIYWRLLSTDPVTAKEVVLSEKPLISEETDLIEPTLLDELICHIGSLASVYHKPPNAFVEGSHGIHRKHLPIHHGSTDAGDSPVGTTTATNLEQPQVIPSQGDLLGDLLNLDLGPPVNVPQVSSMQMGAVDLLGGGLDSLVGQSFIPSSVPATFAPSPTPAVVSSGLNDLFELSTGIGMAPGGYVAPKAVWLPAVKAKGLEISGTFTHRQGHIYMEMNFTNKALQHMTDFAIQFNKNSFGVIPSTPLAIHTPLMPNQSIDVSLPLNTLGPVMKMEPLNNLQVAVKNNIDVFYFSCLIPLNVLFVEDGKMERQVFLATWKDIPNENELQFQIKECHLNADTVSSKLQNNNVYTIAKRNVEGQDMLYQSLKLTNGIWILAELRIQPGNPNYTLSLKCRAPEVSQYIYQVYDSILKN
Chain of ATP-binding cassette sub-family B member 6 (Homo sapiens) (Q9NP58 whole entry, looked up): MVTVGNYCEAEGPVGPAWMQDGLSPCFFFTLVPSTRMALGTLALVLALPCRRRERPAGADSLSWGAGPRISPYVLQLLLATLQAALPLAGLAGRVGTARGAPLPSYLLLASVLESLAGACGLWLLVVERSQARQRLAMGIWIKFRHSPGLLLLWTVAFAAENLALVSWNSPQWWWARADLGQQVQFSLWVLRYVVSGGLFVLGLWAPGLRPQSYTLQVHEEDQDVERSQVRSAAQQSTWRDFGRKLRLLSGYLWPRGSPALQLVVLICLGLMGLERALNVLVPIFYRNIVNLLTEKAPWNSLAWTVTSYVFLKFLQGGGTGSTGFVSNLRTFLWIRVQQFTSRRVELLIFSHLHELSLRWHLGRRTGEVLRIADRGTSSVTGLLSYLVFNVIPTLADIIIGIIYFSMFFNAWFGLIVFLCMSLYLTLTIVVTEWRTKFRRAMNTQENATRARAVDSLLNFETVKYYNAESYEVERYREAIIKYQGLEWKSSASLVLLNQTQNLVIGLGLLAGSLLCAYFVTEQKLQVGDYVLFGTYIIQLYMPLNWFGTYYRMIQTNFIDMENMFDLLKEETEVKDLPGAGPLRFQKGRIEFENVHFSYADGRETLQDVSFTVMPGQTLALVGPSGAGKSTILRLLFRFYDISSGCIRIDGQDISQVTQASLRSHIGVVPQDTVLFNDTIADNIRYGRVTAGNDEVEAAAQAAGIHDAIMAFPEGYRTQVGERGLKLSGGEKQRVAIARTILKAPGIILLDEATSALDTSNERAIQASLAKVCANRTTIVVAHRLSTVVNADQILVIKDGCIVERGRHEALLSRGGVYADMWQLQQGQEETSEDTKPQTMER
Chain of Beta-2 adrenergic receptor (Homo sapiens) (P07550 whole entry, looked up): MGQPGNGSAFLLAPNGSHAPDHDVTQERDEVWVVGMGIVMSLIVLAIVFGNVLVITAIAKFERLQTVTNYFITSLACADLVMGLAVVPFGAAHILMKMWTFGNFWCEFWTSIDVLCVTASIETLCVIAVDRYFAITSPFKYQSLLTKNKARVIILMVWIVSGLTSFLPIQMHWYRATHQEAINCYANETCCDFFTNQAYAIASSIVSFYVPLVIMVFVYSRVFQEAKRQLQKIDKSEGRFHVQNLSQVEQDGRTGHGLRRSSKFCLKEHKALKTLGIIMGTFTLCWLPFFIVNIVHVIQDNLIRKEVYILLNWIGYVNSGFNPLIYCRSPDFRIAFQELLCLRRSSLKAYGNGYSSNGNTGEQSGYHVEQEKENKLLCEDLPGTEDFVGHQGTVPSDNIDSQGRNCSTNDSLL

With `O=C(NCCO)c1ccc2[nH]c3ccccc3c2c1`, the percent of DMSO control GFP in test [1] is 98.4% (inactive). In addition, the results for the GFP response vs DMSO in [2] and in test [4] were 104% (inactive) and 101% (inactive), respectively. Further, the percent response of DMSO control in test [3] is 102% (inactive). Besides, the GFP response, % of DMSO in test [5] was 101% (inactive). In test [6], this compound showed a double positive events of 58.7%. Also, the vesicle binding response in [6] is 246% (inactive). Moreover, the inhibition in [7] was -0.45% (inactive); in test [11], -8.91% (inactive); in test [15], -1% (inactive). In addition, the superoxide response (% of plate) in [8] is 96.6% (inactive). The aptamer binding inhibition in test [9] was 2% (inactive). The response in test [10] is -3.67% (inactive); in [12], 3.8% (inactive). Also, the binding (% of control) in test [13] is 98.7% (inactive). In test [14], the efflux inhibition (fraction of control) was 0.11 (inactive). In addition, in [16], the differentiation response is 5.13% (inactive).
For the compound `CC(C)N(C(=O)Cc1ccccc1[N+](=O)[O-])C(C)C`, in test [1], the percent of DMSO control GFP is 104% (inactive). The GFP response vs DMSO in [2] was 96.3% (inactive); in test [4], 92.2% (inactive). Besides, the percent response of DMSO control in test [3] was 102% (inactive). Moreover, the GFP response, % of DMSO in test [5] was 104% (inactive). The same compound displayed a double positive events in [6] of 60.4%. In addition, the vesicle binding response in [6] was 240% (inactive). Also, the inhibition in test [7] is 3.67% (inactive); in [11] it was -8.88% (inactive); in [15], 5% (inactive). Further, the superoxide response (% of plate) in test [8] is 104% (inactive). In test [9], the aptamer binding inhibition is 2% (inactive). The response is -2.55% (inactive) in test [10] and 1.74% (inactive) in test [12]. Further, the binding (% of control) in test [13] was 103% (inactive). Also, the efflux inhibition (fraction of control) in test [14] was -0.13 (inactive). In addition, the differentiation response in test [16] was -26.4% (inactive).
On to `O=C(OCC(O)C(O)COC(=O)c1ccccc1)c1ccccc1` (stereo not given), for which the percent of DMSO control GFP in [1] is 102% (inactive). For the same compound, the GFP response vs DMSO in test [2] is 105% (inactive); in test [4] it was 106% (inactive). For the same compound, the percent response of DMSO control in [3] was 105% (inactive). Besides, the GFP response, % of DMSO in [5] is 107% (inactive). Further, the double positive events in test [6] came to 58.5%. Further, the vesicle binding response in test [6] is 102% (inactive). The inhibition in test [7] is -10.5% (inactive); in test [11] it was 2.63% (inactive); in test [15] it was 2% (inactive). In addition, in test [8], the superoxide response (% of plate) was 105% (inactive). Moreover, the aptamer binding inhibition in [9] is -1% (inactive). Besides, the response in test [10] was -4.55% (inactive); in test [12] it was -5% (inactive). The binding (% of control) in [13] is 97.7% (inactive). Besides, in test [14], the efflux inhibition (fraction of control) is 0.17 (inactive). Further, in [16], the differentiation response is -16.3% (inactive).
`Cc1cnc(N)c2c(=O)oc3ccccc3c12`: the percent of DMSO control GFP in [1] was 99.8% (inactive). Besides, the GFP response vs DMSO in test [2] was 100% (inactive); in test [4], 96.6% (inactive). Also, the percent response of DMSO control in test [3] was 105% (inactive). Further, the GFP response, % of DMSO in test [5] is 95.3% (inactive). The double positive events in test [6] came to 61.2%. Further, the vesicle binding response in test [6] was 275% (inactive). For the same compound, the inhibition is -8.75% (inactive) in test [7], -2.59% (inactive) in [11] and -2% (inactive) in [15]. Besides, in test [8], the superoxide response (% of plate) is 98.8% (inactive). For the same compound, in test [9], the aptamer binding inhibition was 4% (inactive). Also, the results for the response in test [10] and in [12] were -6.01% (inactive) and -3.82% (inactive), respectively. Besides, the binding (% of control) in test [13] is 97.1% (inactive). The efflux inhibition (fraction of control) in [14] was -0.01 (inactive). Further, the differentiation response in test [16] is -6.6% (inactive).
With `COCCn1c(SCCOc2ccccc2)nc2ccccc2c1=O`, in test [1], the percent of DMSO control GFP is 99.8% (inactive). Also, the GFP response vs DMSO in test [2] was 108% (inactive); in test [4], 103% (inactive). Also, the percent response of DMSO control in test [3] was 103% (inactive). Also, the GFP response, % of DMSO in test [5] is 96.8% (inactive). The double positive events in [6] was determined as 54%. For the same compound, the vesicle binding response in test [6] is 154% (inactive). Further, the inhibition was 6.95% (inactive) in test [7], -3.51% (inactive) in [11] and 18% (inactive) in test [15]. Also, the superoxide response (% of plate) in test [8] was 104% (inactive). In addition, the aptamer binding inhibition in [9] was 5% (inactive). For the same compound, the response in [10] was -6.97% (inactive); in [12], 0.42% (inactive). Also, in test [13], the binding (% of control) was 103% (inactive). Besides, the efflux inhibition (fraction of control) in test [14] was 0.36 (inactive). The differentiation response in test [16] was 1.28% (inactive).

The values are drawn from PubChem BioAssay.
